Drawing on PubChem BioAssay (NCATS), this text covers Potency, activity change, negative = cytotoxicity and outcome for 33 molecules.

Records with an inconclusive call do not appear. The source made the active and inactive calls. Calls come from the whole dose curve; as a rule, active = well fitted cell-killing curve with a large enough effect; inconclusive = small, poorly fitted or top-dose-only effect; inactive = flat fitted curve, though single readings scatter. Bridge positions count the residues as written; N and C are the ends. Square brackets hold non-standard residues; d marks the D form. Side chains are listed from the residue outwards. Peptide text beside a SMILES is read from it. * marks the point of attachment. Phg(4-OMe) = COc1ccc([C@H](N)C(=O)O)cc1; d(aIle) = CC[C@H](C)[C@@H](N)C(=O)O; d(aThr) = C[C@@H](O)[C@@H](N)C(=O)O; NMeF = CN[C@@H](Cc1ccccc1)C(=O)O; Isobutyryl = CC(C)C(=O)*
% is set by controls: 0 for no effect and ±100 for the full control effect; potency is the fitted concentration of half-maximal effect.

A short description of the first assay: Panc-1005 Cancer Cell Toxicity qHTS against the NCATS CANVASS Library (AID 1347349). Note: nearly all actives have a fitted effect of over 60% in size. The following applies: Panc-1005 viability, CellTiter-Glo luminescence, 72 h; series mostly up to 38.3 µM. In outline:
(§1)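 In this cytotoxicity screen, 1000 cells per well rested 4 hours, then received compound (11 concentrations) for a 72-hour incubation; an ATP-dependent luminescent signal (CellTiter-Glo) was the endpoint.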
Consider `C=C1CC[C@@H](Br)C(C)(C)[C@]12CC=C(C)C(=O)C2`, for which the Potency result was “inactive”. On the same count and under the same terms, as for `COc1cc(/C=C/C(=O)OC[C@@H](Cc2ccc(O)c(OC)c2)[C@@H](COC(=O)/C=C/c2ccc(O)c(OC)c2)Cc2ccc(O)c(OC)c2)ccc1O`, the figure is 9.43 µM (active); as for `O=C1CC2OCC=C3CN4C5CC3C2[C@@H]2N1c1ccccc1[C@]52C[C@@H]4C1=C[C@H]2C3CC4N(CC[C@@]45c4ccccc4N(C1=O)[C@@H]25)C/C3=C/CO` (stereo not given in full), 16.8 µM (active). For `CC[C@H](C)[C@H]1NC(=O)[C@@H](NC(=O)C(C)C)[C@@H](C)OC(=O)[C@H](COC(=O)CNC(C)=O)NC(=O)[C@@H]([C@@H](C)O)NC(=O)[C@H](Cc2ccccc2)N(C)C(=O)[C@H](c2ccc(OC)cc2)NC1=O` (Isobutyryl-T[d(aIle)][Phg(4-OMe)][NMeF][d(aThr)]S([Gly-Ac]); ester 1-C), the Potency result was “inactive”. Still for that read-out and setting: as for `C=C(C)CC[C@H](Cc1c(O)cc(O)c2c1O[C@H](c1ccc(O)cc1)CC2=O)C(=C)C`, the entry is “inactive”. The same measure, in the same setting: as for `COc1c(O)cc2c(c1O)C(=O)c1c(coc1C)C2=O`, the entry is “inactive”; as for `COc1ccc2[nH]c3c(c2c1)CCN1C[C@H]2C[C@@H](OC(=O)c4cc(OC)c(OC)c(OC)c4)[C@H](OC)[C@@H](OC)[C@H]2C[C@H]31`, 13.3 µM (active). For the molecule `C=C[C@](Cl)(CBr)CCC=C(C)C`, the Potency entry was “inactive”.

Regarding `C=CC(CCCCC)C1C(=O)NC(=O)C1C(=O)C1C2C(C)CC(C(=O)O)CC2CC1(O)C(=O)/C=C/C` (stereo not given), the Potency result was “inactive”. With `COc1cc(C2OCC3C(c4ccc(O)c(OC)c4)OCC23)ccc1O` (stereo not given), the activity change, negative = cytotoxicity is -5.51% [at 7.64 µM] (inactive). In the case of `COc1cc(O)c(C(=O)[C@@H]2[C@H](CC=C(C)C)C(C)=CC[C@H]2c2ccccc2)c(O)c1`, the Potency is 9.43 µM (active). For the molecule `COc1cc2c(c(O)c1O)C(=O)c1c(coc1C)C2=O`, the Potency was 9.43 µM (active). The same measure, in the same setting: as for `CCC(=O)N[C@@H](C[C@H](C)C(Cl)(Cl)Cl)C(=O)N1C(=O)C=C(OC)[C@@H]1CC(C)C`, the entry is “inactive”; as for `C/C1=C/[C@@H](C)[C@H](O)[C@@H](O)/C=C/CC/C=C/C(=O)O[C@@H]1[C@H](C)C(=O)CCCC1CC(=O)NC(=O)C1`, “inactive”.

As to `CN1CC[C@]2(c3cccc4c3N[C@H]3N(C)CC[C@@]43[C@]34CCN(C)[C@H]3Nc3ccccc34)c3ccccc3N[C@H]12`, the Potency is 21.1 µM (active).

Regarding `CC(=O)Oc1cc2c(c(OC(C)=O)c1C1CCc3cc(Cl)c(Cl)n31)C(=O)n1c-2cc(Cl)c1Cl` (stereo not given), the Potency was 6.68 µM (active). The same measure, in the same setting: the same measure for `C/C=C(/C)c1c(Cl)c(O)c(C)c2c1Oc1c(Cl)c(O)c(Cl)c(C)c1C(=O)O2`: “inactive”. For the molecule `CC(C)C[C@@H]1c2c(O)c(C=O)c(O)c(C=O)c2O[C@]2(C)C=C[C@@H](C(C)C)C[C@H]12`, the Potency result is “inactive”.

As to `C/C=C(/C)c1cc(O)c(C)c2c1Oc1cc(O)cc(C)c1C(=O)O2`, the Potency entry was “inactive”. On the same count and under the same terms, as for `C[C@H]1C=C[C@H]2CCCC[C@@H]2[C@H]1C(=O)[C@H]1CC2=C(C(=O)O)CCN2C1=O`, the entry is “inactive”; as for `COC12OC1(C13OC1(OC)C(=O)c1cc4cc(C)oc(=O)c4c(O)c1C3O)C(O)c1c(cc3cc(C)oc(=O)c3c1O)C2=O` (stereo not given), “inactive”; as for `CO[C@H]1[C@@H](OC(=O)/C(C)=C\[C@@H]2O[C@@H]2[C@H]2O[C@H]2C)[C@H](O)[C@H](OCC23C[C@@H]4[C@H](C)CC[C@H]4C4(C=O)CC2C=C(C(C)C)C34C(=O)O)O[C@@H]1C` (stereo not given in full), “inactive”.

A further assay in a line: SW1088 Cancer Cell Toxicity qHTS against the NCATS CANVASS Library (AID 1347350). Note: nearly all actives have a fitted effect of over 75% in size. The following applies: SW1088 viability, CellTiter-Glo luminescence, 72 h; series mostly up to 38.3 µM. The procedure, abridged: as §1
Consider `C/C=C/C1C=CC2CC(C)CC(C)C2C1C(=O)CC(=O)NC(CO)C/C=C/CCCCC` (stereo not given), for which the Potency was 14.9 µM (active). Same read-out and setting: the same measure for `C=CC(CCCCC)C1C(=O)NC(=O)C1C(=O)C1C(/C=C/C)C=CC2CC(C(=O)O)CC(C)C21` (stereo not given): 9.43 µM (active); for `COc1cc(/C=C/C(=O)OC[C@@H](Cc2ccc(O)c(OC)c2)[C@@H](COC(=O)/C=C/c2ccc(O)c(OC)c2)Cc2ccc(O)c(OC)c2)ccc1O`: 8.41 µM (active). Still for that read-out and setting: as for `C=C[C@@]1(C)CC[C@@H]([C@H](C)C(=O)/C=C/C(C)(C)O)O1`, the entry is “inactive”; as for `C=C1CC[C@@H](O[C@H]2C[C@@](O)([C@H](C)NC(=O)c3[nH]c(C)c(Cl)c3Cl)[C@H](O)[C@@H](C)O2)[C@@H]2C=C[C@H](C)C(/C(O)=C3/C(=O)[C@H](C(C)C)N([C@@H]4O[C@H](C)[C@H](OC(N)=O)[C@H](OC(C)=O)[C@@H]4OC)C3=O)[C@@H]12` (stereo not given in full), 5.95 µM (active); as for `CC[C@H](C)[C@H]1NC(=O)[C@@H](NC(=O)C(C)C)[C@@H](C)OC(=O)[C@H](COC(=O)CNC(C)=O)NC(=O)[C@@H]([C@@H](C)O)NC(=O)[C@H](Cc2ccccc2)N(C)C(=O)[C@H](c2ccc(OC)cc2)NC1=O` (Isobutyryl-T[d(aIle)][Phg(4-OMe)][NMeF][d(aThr)]S([Gly-Ac]); ester 1-C), “inactive”. The same measure, in the same setting: as for `C=C(C)CC[C@H](Cc1c(O)cc(O)c2c1O[C@H](c1ccc(O)cc1)CC2=O)C(=C)C`, the figure is 23.7 µM (active); as for `C[C@]12CC[C@]3(C1)[C@H](CC2=O)C[C@@H](OC(=O)c1ccccc1)[C@H]1[C@](C)(C(=O)O)CCC[C@@]13C`, 1.49 µM (active); as for `Cc1occ2c1C(=O)c1c(cc(O)c(O)c1O)C2=O`, 5.95 µM (active).

With `C=C[C@](Cl)(CBr)CCC=C(C)C`, the Potency result is “inactive”.

For the molecule `CC(=O)O[C@H]1c2ccccc2-c2c3c(cc4c2[C@@H]1N(C(C)=O)CC4)OCO3`, the Potency was 26.6 µM (active). Same read-out and setting: as for `C[C@]12CCC[C@](C)(C(=O)O)[C@@H]1CC[C@@]1(C)c3cocc3CC[C@H]21`, the entry is “inactive”. For the molecule `COc1cc(C2OCC3C(c4ccc(O)c(OC)c4)OCC23)ccc1O` (stereo not given), the outcome was “inactive [at 7.64 µM]”. For `COc1cc(O)c(C(=O)[C@@H]2[C@H](CC=C(C)C)C(C)=CC[C@H]2c2ccccc2)c(O)c1`, the Potency is 5.95 µM (active).

Turning to `C[n+]1cc2cc(C(N)=O)[nH]c3c(=N)c(Cl)c(N)c1c23`, the Potency entry is “inactive”. Consider `COc1cc2c(c(O)c1O)C(=O)c1c(coc1C)C2=O`, for which the Potency is 9.43 µM (active). With `CC[C@H]1[C@H](C)[C@H](c2cc(OC)c(OC)cc2OC)[C@@H](C)[C@H](c2cc(OC)c(OC)cc2OC)[C@@]12C=C(OC)C(=O)C=C2OC`, the Potency was 18.8 µM (active). The same measure, in the same setting: as for `CC(=O)Oc1cc2c(c(OC(C)=O)c1C1CCc3cc(Cl)c(Cl)n31)C(=O)n1c-2cc(Cl)c1Cl` (stereo not given), the figure is 4.73 µM (active); as for `C/C=C(/C)c1c(Cl)c(O)c(C)c2c1Oc1c(Cl)c(O)c(Cl)c(C)c1C(=O)O2`, 18.8 µM (active).

With `C[C@H]1C=C[C@H]2CCCC[C@@H]2[C@H]1C(=O)[C@H]1CC2=C(C(=O)O)CCN2C1=O`, the Potency is 16.8 µM (active). Still for that read-out and setting: the same measure for `C/C=C(/C)c1c(Cl)c(OC)c(C)c2c1Oc1c(Cl)c(O)c(Cl)c(C)c1C(=O)O2`: 13.3 µM (active); for `COC12OC1(C13OC1(OC)C(=O)c1cc4cc(C)oc(=O)c4c(O)c1C3O)C(O)c1c(cc3cc(C)oc(=O)c3c1O)C2=O` (stereo not given): 18.8 µM (active); for `CO[C@H]1[C@@H](OC(=O)/C(C)=C\[C@@H]2O[C@@H]2[C@H]2O[C@H]2C)[C@H](O)[C@H](OCC23C[C@@H]4[C@H](C)CC[C@H]4C4(C=O)CC2C=C(C(C)C)C34C(=O)O)O[C@@H]1C` (stereo not given in full): “inactive”.
